Assay [1] has as its target T1, Ephrin type-B receptor 1 (Homo sapiens) (UniProt P54762).
T1 sequence (whole entry): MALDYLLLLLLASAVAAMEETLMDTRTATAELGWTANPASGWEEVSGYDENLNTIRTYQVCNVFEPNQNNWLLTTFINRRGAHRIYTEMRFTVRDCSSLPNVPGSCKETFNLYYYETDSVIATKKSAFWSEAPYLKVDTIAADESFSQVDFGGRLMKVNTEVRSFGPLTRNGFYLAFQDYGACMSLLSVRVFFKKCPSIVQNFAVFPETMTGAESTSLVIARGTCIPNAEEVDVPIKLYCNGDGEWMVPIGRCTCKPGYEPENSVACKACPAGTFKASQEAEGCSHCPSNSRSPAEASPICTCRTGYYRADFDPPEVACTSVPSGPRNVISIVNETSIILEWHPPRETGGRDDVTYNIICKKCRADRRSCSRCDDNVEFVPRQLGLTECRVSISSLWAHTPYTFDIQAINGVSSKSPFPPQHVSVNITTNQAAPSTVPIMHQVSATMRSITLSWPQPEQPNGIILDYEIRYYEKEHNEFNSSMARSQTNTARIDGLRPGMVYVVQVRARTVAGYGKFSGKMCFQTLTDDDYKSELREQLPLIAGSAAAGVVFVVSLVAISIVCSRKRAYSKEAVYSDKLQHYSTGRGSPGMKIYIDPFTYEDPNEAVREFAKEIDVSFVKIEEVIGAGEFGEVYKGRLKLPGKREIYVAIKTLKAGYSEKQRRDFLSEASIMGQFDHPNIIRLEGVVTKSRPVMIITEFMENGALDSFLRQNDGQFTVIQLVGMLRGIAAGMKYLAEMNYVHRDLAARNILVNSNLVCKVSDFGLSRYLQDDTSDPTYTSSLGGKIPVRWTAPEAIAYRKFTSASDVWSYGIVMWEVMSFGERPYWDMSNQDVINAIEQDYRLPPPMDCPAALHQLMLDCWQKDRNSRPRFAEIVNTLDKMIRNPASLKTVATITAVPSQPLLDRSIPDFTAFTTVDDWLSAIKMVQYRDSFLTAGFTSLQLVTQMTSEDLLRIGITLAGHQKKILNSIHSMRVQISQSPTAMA
The conditions noted are these: at 10 µM.

Assay [2] deals with T2, Ephrin type-B receptor 2 (Homo sapiens) (UniProt P29323).
T2 sequence (whole entry): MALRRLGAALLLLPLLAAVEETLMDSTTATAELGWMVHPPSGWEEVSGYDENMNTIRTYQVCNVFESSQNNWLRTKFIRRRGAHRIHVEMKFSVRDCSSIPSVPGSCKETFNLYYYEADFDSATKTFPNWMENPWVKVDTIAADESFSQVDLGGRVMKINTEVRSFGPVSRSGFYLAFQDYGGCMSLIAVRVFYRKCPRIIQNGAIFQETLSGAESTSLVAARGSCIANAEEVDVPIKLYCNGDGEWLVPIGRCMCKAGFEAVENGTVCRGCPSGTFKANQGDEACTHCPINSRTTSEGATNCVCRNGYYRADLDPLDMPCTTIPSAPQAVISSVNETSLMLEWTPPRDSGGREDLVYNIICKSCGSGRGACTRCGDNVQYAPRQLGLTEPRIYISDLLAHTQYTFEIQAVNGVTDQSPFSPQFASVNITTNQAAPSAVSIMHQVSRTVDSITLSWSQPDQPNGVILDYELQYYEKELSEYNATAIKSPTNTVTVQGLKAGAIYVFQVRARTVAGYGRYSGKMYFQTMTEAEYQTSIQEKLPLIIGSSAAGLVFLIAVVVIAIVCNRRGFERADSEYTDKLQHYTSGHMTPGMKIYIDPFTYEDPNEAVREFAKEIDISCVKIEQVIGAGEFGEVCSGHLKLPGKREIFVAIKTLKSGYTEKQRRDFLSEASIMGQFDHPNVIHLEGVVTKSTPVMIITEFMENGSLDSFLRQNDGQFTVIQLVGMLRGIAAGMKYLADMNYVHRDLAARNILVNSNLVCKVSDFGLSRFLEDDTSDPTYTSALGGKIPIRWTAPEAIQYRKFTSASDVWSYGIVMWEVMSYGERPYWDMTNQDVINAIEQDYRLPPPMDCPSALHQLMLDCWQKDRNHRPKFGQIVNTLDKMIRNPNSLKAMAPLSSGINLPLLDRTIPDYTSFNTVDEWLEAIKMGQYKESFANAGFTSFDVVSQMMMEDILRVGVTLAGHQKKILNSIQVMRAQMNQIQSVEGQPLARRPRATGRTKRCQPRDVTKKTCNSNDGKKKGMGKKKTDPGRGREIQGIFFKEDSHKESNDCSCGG
The conditions noted are these: at 1 µM.

Assay [3] has as its target T2, Ephrin type-B receptor 2 (Homo sapiens). The conditions noted are these: at 10 µM.
For assay [4], the target named is T3, Ephrin type-B receptor 3 (Homo sapiens) (UniProt P54753).
T3 sequence (whole entry): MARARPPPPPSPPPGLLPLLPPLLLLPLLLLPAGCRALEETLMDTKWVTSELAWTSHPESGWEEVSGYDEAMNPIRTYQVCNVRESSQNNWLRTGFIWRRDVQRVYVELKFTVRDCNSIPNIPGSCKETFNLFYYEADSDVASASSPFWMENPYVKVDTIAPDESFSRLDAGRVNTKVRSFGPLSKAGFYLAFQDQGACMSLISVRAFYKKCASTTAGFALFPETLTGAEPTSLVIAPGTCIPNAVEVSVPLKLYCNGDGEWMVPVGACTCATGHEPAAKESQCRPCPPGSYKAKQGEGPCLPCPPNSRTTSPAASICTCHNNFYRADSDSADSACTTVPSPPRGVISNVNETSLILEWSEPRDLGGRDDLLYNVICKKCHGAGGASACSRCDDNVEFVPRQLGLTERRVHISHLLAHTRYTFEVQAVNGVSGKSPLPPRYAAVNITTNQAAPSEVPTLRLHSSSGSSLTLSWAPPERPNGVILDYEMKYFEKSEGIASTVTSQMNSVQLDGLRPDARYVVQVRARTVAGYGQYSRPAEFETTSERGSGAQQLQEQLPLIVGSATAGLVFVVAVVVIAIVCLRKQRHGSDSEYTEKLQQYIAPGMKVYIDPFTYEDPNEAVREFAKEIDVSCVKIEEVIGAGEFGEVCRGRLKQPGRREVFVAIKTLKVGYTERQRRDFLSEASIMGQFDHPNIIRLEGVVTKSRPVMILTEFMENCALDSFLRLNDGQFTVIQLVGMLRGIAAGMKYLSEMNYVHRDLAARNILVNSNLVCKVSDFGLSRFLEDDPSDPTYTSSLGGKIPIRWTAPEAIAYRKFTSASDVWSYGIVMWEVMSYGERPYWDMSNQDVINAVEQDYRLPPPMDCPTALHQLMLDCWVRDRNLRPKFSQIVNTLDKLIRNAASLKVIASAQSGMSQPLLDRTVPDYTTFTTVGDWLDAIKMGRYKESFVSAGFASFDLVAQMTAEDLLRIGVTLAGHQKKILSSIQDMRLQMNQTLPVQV
The conditions noted are these: at 1 µM.

The target of assay [5] is T3, Ephrin type-B receptor 3 (Homo sapiens). The conditions noted are these: at 10 µM.
Assay [6] has as its target T4, Ephrin type-B receptor 4 (Homo sapiens) (UniProt P54760).
T4 sequence (whole entry): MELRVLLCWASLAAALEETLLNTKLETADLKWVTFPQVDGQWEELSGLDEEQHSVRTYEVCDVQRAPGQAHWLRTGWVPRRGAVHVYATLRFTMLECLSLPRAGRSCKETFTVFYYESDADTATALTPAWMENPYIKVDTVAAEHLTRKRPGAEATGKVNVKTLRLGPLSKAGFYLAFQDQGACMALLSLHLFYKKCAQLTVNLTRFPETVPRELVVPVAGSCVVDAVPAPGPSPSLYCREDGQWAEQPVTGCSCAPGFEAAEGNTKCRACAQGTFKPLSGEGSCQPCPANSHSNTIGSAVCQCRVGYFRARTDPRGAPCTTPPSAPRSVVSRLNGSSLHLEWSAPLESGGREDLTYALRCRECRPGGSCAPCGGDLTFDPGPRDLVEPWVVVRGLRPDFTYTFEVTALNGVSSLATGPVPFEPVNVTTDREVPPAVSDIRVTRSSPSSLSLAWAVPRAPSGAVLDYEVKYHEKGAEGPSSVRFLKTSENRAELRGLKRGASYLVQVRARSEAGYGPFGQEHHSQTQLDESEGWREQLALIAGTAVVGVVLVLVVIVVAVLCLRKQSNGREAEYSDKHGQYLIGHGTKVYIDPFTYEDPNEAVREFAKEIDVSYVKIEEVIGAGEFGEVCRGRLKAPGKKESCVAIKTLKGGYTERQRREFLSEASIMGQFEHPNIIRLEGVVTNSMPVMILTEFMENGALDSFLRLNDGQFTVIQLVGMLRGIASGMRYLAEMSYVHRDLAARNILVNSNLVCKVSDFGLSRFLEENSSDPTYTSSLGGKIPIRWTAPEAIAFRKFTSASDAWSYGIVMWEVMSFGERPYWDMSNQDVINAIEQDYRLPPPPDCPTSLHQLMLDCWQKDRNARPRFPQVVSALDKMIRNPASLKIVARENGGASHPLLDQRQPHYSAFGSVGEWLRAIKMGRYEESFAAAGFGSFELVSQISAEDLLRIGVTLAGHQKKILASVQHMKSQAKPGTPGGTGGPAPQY
The conditions noted are these: at 1 µM.

Assay [7] concerns the target T4, Ephrin type-B receptor 4 (Homo sapiens). The conditions noted are these: at 10 µM.
The target of assay [8] is Receptor tyrosine-protein kinase erbB-4 (Homo sapiens) (UniProt Q15303). The conditions noted are these: at 1 µM.
Receptor tyrosine-protein kinase erbB-4 (Homo sapiens), sequence (Q15303 whole entry): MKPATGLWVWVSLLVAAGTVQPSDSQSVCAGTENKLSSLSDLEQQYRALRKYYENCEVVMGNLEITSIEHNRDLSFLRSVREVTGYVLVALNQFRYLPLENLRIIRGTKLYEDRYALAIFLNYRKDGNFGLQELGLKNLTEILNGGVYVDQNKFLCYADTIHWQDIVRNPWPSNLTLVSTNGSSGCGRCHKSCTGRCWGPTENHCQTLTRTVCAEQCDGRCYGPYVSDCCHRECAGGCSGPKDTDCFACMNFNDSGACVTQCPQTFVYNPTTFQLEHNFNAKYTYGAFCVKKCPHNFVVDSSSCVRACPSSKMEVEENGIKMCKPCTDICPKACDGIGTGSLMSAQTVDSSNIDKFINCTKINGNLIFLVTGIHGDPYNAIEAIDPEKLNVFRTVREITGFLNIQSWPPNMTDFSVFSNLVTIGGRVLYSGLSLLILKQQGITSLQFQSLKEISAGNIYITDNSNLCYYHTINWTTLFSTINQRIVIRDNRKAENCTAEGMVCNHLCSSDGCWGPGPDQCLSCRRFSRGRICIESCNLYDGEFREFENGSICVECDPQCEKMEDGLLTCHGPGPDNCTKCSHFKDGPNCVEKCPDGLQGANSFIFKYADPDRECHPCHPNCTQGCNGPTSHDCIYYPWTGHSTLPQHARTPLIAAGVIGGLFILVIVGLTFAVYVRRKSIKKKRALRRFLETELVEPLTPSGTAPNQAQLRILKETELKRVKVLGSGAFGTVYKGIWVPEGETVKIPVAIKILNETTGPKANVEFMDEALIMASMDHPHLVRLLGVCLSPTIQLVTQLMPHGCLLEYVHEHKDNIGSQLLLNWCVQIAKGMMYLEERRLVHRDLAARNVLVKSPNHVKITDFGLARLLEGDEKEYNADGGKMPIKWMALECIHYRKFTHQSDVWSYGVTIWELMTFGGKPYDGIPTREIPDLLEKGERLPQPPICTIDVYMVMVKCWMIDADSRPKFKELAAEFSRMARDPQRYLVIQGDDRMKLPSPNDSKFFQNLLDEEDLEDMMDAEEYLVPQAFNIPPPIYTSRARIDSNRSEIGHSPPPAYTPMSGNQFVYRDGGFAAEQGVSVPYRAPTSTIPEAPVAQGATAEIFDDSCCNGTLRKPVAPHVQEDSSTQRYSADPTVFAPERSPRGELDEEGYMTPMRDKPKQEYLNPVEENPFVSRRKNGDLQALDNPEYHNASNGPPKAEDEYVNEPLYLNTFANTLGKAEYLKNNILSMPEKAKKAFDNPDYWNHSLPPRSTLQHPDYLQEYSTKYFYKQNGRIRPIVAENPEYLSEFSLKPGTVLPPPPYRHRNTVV
The target is the same in assay [9]. The conditions noted are these: at 10 µM.
Assay [10] has as its target Focal adhesion kinase 1 (Homo sapiens) (UniProt Q05397). The conditions noted are these: at 1 µM.

The values that follow come from ChEMBL document CHEMBL2218924, “A broad activity screen in support of a chemogenomic map for kinase signalling research and drug discovery” (Biochem J, 2013).

Focal adhesion kinase 1 (Homo sapiens), sequence (Q05397 2-1052 limits assumed): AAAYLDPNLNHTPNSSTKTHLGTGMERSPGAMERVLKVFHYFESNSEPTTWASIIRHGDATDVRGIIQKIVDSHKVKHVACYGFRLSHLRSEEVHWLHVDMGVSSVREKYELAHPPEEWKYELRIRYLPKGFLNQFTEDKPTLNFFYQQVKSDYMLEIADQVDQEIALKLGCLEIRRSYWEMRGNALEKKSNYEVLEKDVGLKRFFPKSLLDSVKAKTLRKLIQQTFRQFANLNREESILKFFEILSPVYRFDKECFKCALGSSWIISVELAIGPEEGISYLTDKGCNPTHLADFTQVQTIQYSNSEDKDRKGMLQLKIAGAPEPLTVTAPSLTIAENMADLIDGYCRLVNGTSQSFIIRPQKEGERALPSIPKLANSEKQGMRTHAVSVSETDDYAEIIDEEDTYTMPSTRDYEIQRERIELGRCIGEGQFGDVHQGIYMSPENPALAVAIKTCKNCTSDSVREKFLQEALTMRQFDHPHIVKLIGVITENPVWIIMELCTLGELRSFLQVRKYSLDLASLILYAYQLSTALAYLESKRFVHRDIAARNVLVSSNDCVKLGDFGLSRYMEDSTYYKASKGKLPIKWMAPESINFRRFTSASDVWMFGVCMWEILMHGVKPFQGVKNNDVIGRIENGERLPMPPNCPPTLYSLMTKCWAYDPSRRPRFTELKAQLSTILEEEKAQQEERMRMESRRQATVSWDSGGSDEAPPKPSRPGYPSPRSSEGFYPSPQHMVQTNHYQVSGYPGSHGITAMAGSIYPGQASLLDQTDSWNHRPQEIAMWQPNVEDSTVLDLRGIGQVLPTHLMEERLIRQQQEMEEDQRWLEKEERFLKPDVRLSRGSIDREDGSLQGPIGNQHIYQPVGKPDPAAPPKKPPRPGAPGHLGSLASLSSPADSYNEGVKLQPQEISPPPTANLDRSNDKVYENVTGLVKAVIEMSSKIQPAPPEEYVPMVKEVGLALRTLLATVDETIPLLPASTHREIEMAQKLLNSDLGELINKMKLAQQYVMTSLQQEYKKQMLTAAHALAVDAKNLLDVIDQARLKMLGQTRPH

What is called residual activity is the signal under treatment as a percentage of the control signal. As for `O=C1c2ccccc2-[n+]2ccc3c([nH]c4ccccc43)c21`, the residual activity was 85% in [1]; 114% in assay [2]; 116% in assay [3]; 100% (inactive) in assay [4]; 96% in assay [5]; 92% in assay [6]. Further, the residual activity in assay [7] was 84%; in assay [8] it was 69%; in assay [9], 67%; in assay [10], 95%.
